Compound activity as filed in PubChem.
CYP2C19 activ: human CYP2C19 activators, primary screen, biochemical, luminescence; 96,000 tested, under 10 active; Cytochrome P450 2C19 (Homo sapiens), P33261; recombinant CYP2C19, luciferin-H EGE luminescence; active compounds read high; 0 = fully inhibited enzyme, 1 = untreated enzyme; activation factor at 5 µM;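 active = activation factor of at least 2 at 5 µM in the primary screen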;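 note: 0 = wells with 2.5 mM tranylcypromine and 1 = vehicle-only wells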
MRP1 act: H69AR viability gain despite doxorubicin, primary screen, MRP-1 activator project, H69AR cells, CellTiter-Glo. viability increase, % at 10 µM. 140,000 compounds, 0.61% hits. viability rescue. AID 799, 2007;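 active = viability gain under doxorubicin at or above a set limit, the compound median plus 3 SD, cut at about 4.7% in these data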;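 note: MRP-1 overexpressing cells given doxorubicin 25 µM after compound pretreatment; 18-22 h compound pretreatment then 72 h with doxorubicin before readout; 0% = doxorubicin-only wells and 100% = vehicle-treated cells without doxorubicin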
CYP2C9 activ: human CYP2C9 activators, primary screen, biochemical, luminescence; 96,000 compounds, 1.4% hits; activation factor at 5 µM; Cytochrome P450 2C9 (Homo sapiens), P11712; recombinant CYP2C9, luciferin-H conversion; active compounds read high; factor 1 = untreated enzyme, 0 = blocked;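 active = activation factor of 2 or more for CYP2C9 at a 5 µM dose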;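 note: 0 = sulfaphenazole-blocked wells and 1 = vehicle-only wells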
Target sequence (P11712 whole entry, looked up): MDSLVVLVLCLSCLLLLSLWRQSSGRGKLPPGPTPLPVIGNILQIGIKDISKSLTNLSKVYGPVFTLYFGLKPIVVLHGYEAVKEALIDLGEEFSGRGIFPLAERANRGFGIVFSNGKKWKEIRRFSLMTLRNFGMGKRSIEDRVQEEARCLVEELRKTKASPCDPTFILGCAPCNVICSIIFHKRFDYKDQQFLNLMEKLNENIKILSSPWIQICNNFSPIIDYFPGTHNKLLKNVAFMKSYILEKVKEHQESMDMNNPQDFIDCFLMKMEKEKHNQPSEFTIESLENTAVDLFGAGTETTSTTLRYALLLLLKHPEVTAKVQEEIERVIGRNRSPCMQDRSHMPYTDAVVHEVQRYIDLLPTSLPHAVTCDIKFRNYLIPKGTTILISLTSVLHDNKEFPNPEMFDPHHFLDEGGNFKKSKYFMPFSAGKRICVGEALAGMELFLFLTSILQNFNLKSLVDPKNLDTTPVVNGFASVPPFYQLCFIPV
CYP2C19 inhib: blockers of cytochrome P450 2C19 activity – biochemical, luminescence, ADME assay, primary screen; AID 778, 2007; inhibition, % at 5 µM; P33261; CYP2C19 Supersomes, luciferin-H EGE luminescence, 30 min; 96,000 compounds, 21% hits;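 active = CYP2C19 inhibition above a set limit at 5 µM in the primary screen, cut at about 50% in these data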;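 note: plate controls were negative control wells for no effect and 2.5 mM tranylcypromine positive control for full effect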
CYP2C9 inh: blockers of cytochrome P450 2C9 activity – biochemical, luminescence, ADME assay, primary screen; inhibition, % at 5 µM; CYP2C9 Supersomes, luciferin-H conversion; 96,000 compounds, 20% hits;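 active = blocking of liver enzyme CYP2C9 beyond about 50% at 5 µM, limit read from the data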
MRP reversal: reversal of MRP1-mediated doxorubicin resistance, primary screen, H69AR cells, doxorubicin co-treatment; H69AR cells + 2 uM doxorubicin, CellTiter-Glo, 72 h; differential viability (reversal), % at 10 µM; 85,000 compounds, 0.04% hits;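 active = viability drop by adding the cancer drug above about 55%, with treated viability meeting a 40% cutoff, limit read from the data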;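 note: viability without doxorubicin minus viability with 2 µM doxorubicin for each compound; larger differential means the compound sensitizes cells more to doxorubicin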
* marks the source's active call; other numbers are inactive results; x = not tested or not shown. Only some compounds are listed: those with a hit (about 21% of all), similar ones and a draw of the others.

SMILES	CYP2C19 activ	MRP1 act	CYP2C9 activ	CYP2C19 inhib	CYP2C9 inh	MRP reversal
CCn1c(N)c(C(=O)N2CCOCC2)sc1=S	0.9	-4	0.9	8	11	44
COc1ccc(C)cc1NC(=O)CSc1nnc(COc2ccc(C)cc2)n1Cc1ccco1	0.9	1	0.9	6	10	-22
CCN(CC)Cc1c(O)ccc2c(-c3ccccc3)cc(=O)oc12	0.9	-1	1.1	10	-10	2
Cc1cccc(-c2nnc3n2N=C(c2ccccc2Br)CS3)c1	0.2	-1	0.5	85*	52*	-18
CC(C)C(NC(=O)CSCc1ccc([N+](=O)[O-])cc1)C(C)C	x	-1	x	x	x	x
c1ccc(CCNc2ccc3nncn3n2)cc1	0.4	-2	1.1	64*	-9	10
CCn1c(CSc2nc3ccccc3s2)nc2ccccc21	0	-1	1.3	98*	-27	8
Cc1noc(/C=C/N(C)C)c1S(=O)(=O)N1CCN(c2ccccc2)CC1	1.1	-2	0.8	-7	18	14
O=C(NCc1ccco1)c1sc(=S)n2c1[nH]c(=O)c1ccccc12	0.7	-4	0	29	99*	2
CCN1CCN(c2cc(=O)n(-c3cc(Cl)ccc3C)c(=O)[nH]2)CC1	0.8	-2	0.4	20	60*	x
O=C(NC1CCCC1)C1CCN(S(=O)(=O)c2cccc3cccnc23)CC1	0.8	-1	3.1*	22	-213	22
CCOC(=O)C1CCCN(c2nc3ccccc3nc2C(C#N)C(=O)NCc2ccccc2)C1 (centres undefined)	0.7	-2	0.4	28	62*	11
Clc1cccc(Cl)c1/C=C/c1nc2ccccc2[nH]1	0.7	-5	0.2	32	84*	x
Cc1c(Cc2ccc3c(c2)OCO3)sc(NC(=O)C(C)(C)C)c1C#N	1.1	-4	0.9	-8	9	-24
O=C(CC1Oc2ccccc2NC1=O)NCCc1ccccc1 (centres undefined)	0.6	-1	1.7	42	-75	-11
CCOCCCNCC(=O)Nc1ccccc1N1CCOCC1	1	-3	1.2	0	-22	x
O=C(CN1CCN(c2ncc(C(F)(F)F)cc2Cl)CC1)NCCNc1ncc(C(F)(F)F)cc1Cl	1	-5	1	-2	0	-2
O=C1CSC(c2c(F)cccc2Cl)N1c1cccc(F)c1 (centres undefined)	0.8	-4	2.1*	20	-107	-4
CCCc1nc(N)c(C#N)c(-c2ccco2)c1CC	0.4	-6	0.5	59*	50*	-14
Cc1nc(NC(=S)NC(=O)c2cccs2)sc1C(=O)N(C)C	0.8	7.2*	0.7	19	30	x
CN1CCN(Cc2nc3c(c(=O)n(C)c(=O)n3C)n2CCc2ccccc2)CC1	x	x	x	x	x	9
Cc1ccc(CCN2C(=O)CCC2(C)C(=O)NCc2cccnc2)cc1 (centres undefined)	0.9	1	0.8	11	18	-5
O=C(Nc1cccnc1Cl)C1c2ccccc2Oc2ccccc21	0.3	-3	0.5	70*	48	14
O=C1C(=C(O)c2ccccc2)C(=O)c2ccccc21	1	0	0.6	1	44	9
Cc1ccc(NC(=S)NCc2cccnc2)cc1	0.3	-3	0.9	70*	14	x
SMILES	CYP2C19 activ	MRP1 act	CYP2C9 activ	CYP2C19 inhib	CYP2C9 inh	MRP reversal
COc1ccccc1C(=O)N(Cc1nc(-c2ccc(Cl)cc2)no1)C(C)C	0.4	0	0.7	64*	32	22
CCCNS(=O)(=O)c1ccc(OCC(=O)Nc2ccc3c(c2)OCCO3)cc1	0.9	-2	0.3	11	70*	16
COC(=O)c1nnn(-c2nonc2N)c1CSc1ccc(Cl)cc1	0.6	-1	0.8	38	16	12
COc1ccccc1N(CC(=O)NCc1ccccc1)S(C)(=O)=O	0.8	1	0.9	18	15	5
COc1ccccc1OCc1nc2ccccc2[nH]1	0.3	-1	0.7	74*	26	-2
COc1ccc2c3c(cccc13)C(=O)N(O)C2=O	x	3	x	x	x	x
CCSc1ncc(Cl)c(C(=O)Nc2ccc(S(=O)(=O)Nc3onc(C)c3C)cc2)n1	1	0	0.4	-4	58*	5
CCN(CC)c1nc2ccccc2nc1C(C#N)C(=O)NCCc1ccccc1 (centres undefined)	0.9	-2	0.5	13	54*	18
CCc1nnc(NC(=O)C(=O)NCCOC(=O)c2ccccc2)s1	0.8	3	0.7	22	35	x
Cn1c(=O)c2c3c(sc2n2c(SCc4ccc5c(c4)OCO5)nnc12)COC(C)(C)C3	1	x	0.8	-4	19	2
COc1ccc(NC(=O)c2oc3ccccc3c2NC(=O)c2ccc3c(c2)OCO3)cc1	0.6	8.4*	0.5	36	55*	x
CN(C)S(=O)(=O)c1cccc(NC(=O)COC(=O)c2ccc3c(c2)OCO3)c1	x	-1	x	x	x	x
Nc1c(S(=O)(=O)c2cccs2)c2nc3ccccc3nc2n1/N=C/c1cccc(O)c1	0.6	-6	0.2	42	80*	-7
COc1ccccc1S(=O)(=O)n1cc(Cc2ccccc2)c(N)n1	x	0	x	x	x	-19
COc1ccc(NC(=O)c2c(NC(=O)CNCc3ccco3)sc3c2CCC3)cc1	0.4	-4	0.1	63*	93*	-4
Cn1c(C(=O)N2CCc3ccccc3C2)cc2c(=O)n3ccccc3nc21	0.3	-3	0.5	66*	49	9
CN1CCN(Cc2c(O)ccc3occ(C(=O)c4ccccc4)c23)CC1	0	-4	0.9	99*	8	-7
CC(C)(C)c1cc(NC(=O)c2cccc(S(=O)(=O)N3CCOCC3)c2)no1	x	0	x	x	x	x
Cc1ccc(N=C(NOCc2ccc(Cl)cc2Cl)c2nonc2N)c(C)c1	0.6	-3	0.3	42	74*	57*
Cc1ccc(S(=O)(=O)C(C)C(=O)c2ccc3c(c2)OCCO3)cc1 (centres undefined)	0.1	0	1.1	87*	-13	12
COc1ccc(-c2c3c(=O)n(C)c(=O)n(C)c3cn2Cc2cccnc2)cc1	0.7	0	0.9	28	5	5
CCc1nnc(NC(=O)C2COc3ccccc3O2)s1 (centres undefined)	0.9	5.1*	0.4	14	56*	16
COC(=O)C1CSC(C(=O)OC)N1C(=O)Nc1ccc(Cl)c(Cl)c1 (centres undefined)	0.4	0	0.3	61*	67*	x
